Data on 26 compounds can be found in PubChem BioAssay (NCATS).

Structures are written as SMILES. Values joined by “and” are separate entries in the source; they are usually repeats but may differ in a detail not shown here. Equal values may be shown once. Records with an inconclusive call do not appear. Values without a mark were called inactive. Active and inactive are the calls of the source. Calls come from the whole dose curve; as a rule, active = well fitted curve in the direction sought with a large enough effect; inconclusive = small, poorly fitted or top-dose-only effect, or another doubt; inactive = no such curve, though single readings can be large; an effect the other way counts as inactive or inconclusive.

Assay [1] concerns the target Cytochrome P450 3A7 (Homo sapiens) (UniProt P24462). Description: Cytochrome P450 family 3 subfamily A member 7 (CYP3A7) small molecule antagonists: luciferase biochemical qHTS assay (AID 1963596). Note: % is set by controls: 0 for no effect and ±100 for the full control effect; nearly all actives have a fitted effect of over 40% in size. The gist of the method: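 Biochemical CYP3A7 activity measured with P450-Glo system: luciferin formed from proluciferin substrate in NADPH-driven reaction (1 h, room temperature) after 10 min compound preincubation. Signal in relative luminescence units.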
A general note: qHTS replaces the single test concentration by a dilution series.

Assay [2] can be described thus: Viability qHTS for spleen associated tyrosine kinase inhibitor (SYKi) drug resistant MV4-11 cells (AID 1963824). Note: nearly all actives have a fitted effect of over 35% in size. Note: potency is the fitted concentration of half-maximal effect. An outline of the steps: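 SYK-inhibitor-resistant MV4-11 AML cells were seeded at 500 per well onto compound and cultured 72 hours (37 °C, 5% CO2). CellTiter-Glo was then added, and after 10 min at room temperature, luminescence gave viability.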
Assay [3] in a line: Cellular viability qHTS for adrenocortical cancer (ACC) cell line NCI-H295R (AID 1963990). Note: nearly all actives have a fitted effect of over 60% in size. Note: potency is the fitted concentration of half-maximal effect. An outline of the steps:
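CellTiter-Glo ATP luminescence, read 48 h after compound addition, measured viability of NCI-H295R adrenocortical cells grown serum-free with ITS. Final concentrations spanned up to 46 uM. Data normalized to DMSO and doxorubicin, fitted for IC50 and maximal response.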

Assay [4] can be described thus: Quantitative highthroughput screen to assess conditional lethalithy of NOMO1 cells grown in RPMI1640 with untreated serum (RPMI+s) (AID 1963876).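 For Viability: 100% = DMSO wells and 0% = empty wells without cells.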 Note: nearly all actives have a fitted effect of over 35% in size. Note: potency is the fitted concentration of half-maximal effect. An outline of the steps: (§1)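 Each medium arm—HPLM with 10% dialyzed FBS, or RPMI1640 with 5 mM glucose and 10% untreated or dialyzed FBS—was screened against an 11-point, 3-fold compound titration for 48 h at 37 °C, with CellTiter-Glo luminescence as endpoint.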

A short description of assay [5]: Quantitative highthroughput screen to assess conditional lethalithy of NOMO1 cells grown in RPMI1640 with dialyzed fetal bovine serum (RPMI+ds) (AID 1963877).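 For Viability: series mostly up to about 46 µM; 100% = DMSO control wells and 0% = empty wells.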 Note: nearly all actives have a fitted effect of over 30% in size. Note: potency is the fitted concentration of half-maximal effect. The gist of the method: as §1
The nature of assay [6]: Quantitative highthroughput screen to assess conditional lethalithy of NOMO1 cells grown in Human Plasma-Like Medium with dialyzed fetal bovine serum (HPLM+ds) (AID 1963878).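 Note: 100% = DMSO wells and 0% = empty wells on each plate; nearly all actives have a fitted effect of over 35% in size.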 The gist of the method: as §1
The nature of assay [7]: Quantitative highthroughput screen to assess conditional lethalithy of P12 Ichikawa cells grown in Human Plasma-Like Medium with dialyzed fetal bovine serum (HPLM+ds) (AID 1963879). For Viability: series mostly up to about 46 µM. Note: nearly all actives have a fitted effect of over 35% in size. Note: potency is the fitted concentration of half-maximal effect. Particulars: Potency: viability. The gist of the method:
as §1

Assay [8] in a line: Quantitative highthroughput screen to assess conditional lethalithy of P12 Ichikawa cells grown in RPMI1640 with dialyzed fetal bovine serum (RPMI+ds) (AID 1963880).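 For Viability: 100% = DMSO wells and 0% = empty wells on each plate.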 Note: nearly all actives have a fitted effect of over 35% in size. Note: potency is the fitted concentration of half-maximal effect. Particulars: Potency: P12-Ichikawa viability. An outline of the steps: as §1
Assay [9] is described as follows: Quantitative highthroughput screen to assess conditional lethalithy of P12 Ichikawa cells grown in RPMI1640 with untreated serum (RPMI+s) (AID 1963881).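 For Viability: series mostly up to about 46 µM; 100% = DMSO wells and 0% = empty wells without cells.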 Note: nearly all actives have a fitted effect of over 35% in size. Note: potency is the fitted concentration of half-maximal effect. Particulars: Potency: viability. The gist of the method:
as §1

Assay [10] in a line: Quantitative highthroughput screen to assess conditional lethalithy of SEM cells grown in Human Plasma-Like Medium with dialyzed fetal bovine serum (HPLM+ds) (AID 1963882). For Viability: series mostly up to about 46 µM. Note: nearly all actives have a fitted effect of over 35% in size. Note: potency is the fitted concentration of half-maximal effect. The gist of the method: as §1
A short description of assay [11]: Quantitative highthroughput screen to assess conditional lethalithy of SEM cells grown in RPMI1640 with unreated serum (RPMI+s) (AID 1963883).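 For Viability: 100% = DMSO wells and 0% = empty wells without cells.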 Note: nearly all actives have a fitted effect of over 35% in size. Note: potency is the fitted concentration of half-maximal effect. The gist of the method:
as §1

Assay [12] in a line: Quantitative highthroughput screen to assess conditional lethalithy of SEM cells grown in RPMI1640 with dialyzed fetal bovine serum (RPMI+ds) (AID 1963884).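 For Viability: series mostly up to about 46 µM; 100% = DMSO control wells and 0% = empty wells without cells.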 Note: nearly all actives have a fitted effect of over 35% in size. Note: potency is the fitted concentration of half-maximal effect. An outline of the steps: as §1
A short description of assay [13]: Cellular viability qHTS for adrenocortical cancer (ACC) cell line SW-13 (AID 1963989).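 Note: cells grown in serum-free medium with ITS supplement; % is set by controls: 0 for no effect and ±100 for the full control effect; nearly all actives have a fitted effect of over 65% in size.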 Particulars: SW-13 ACC cells viability, CellTiter-Glo, 48 h; activity (max response): active compounds read low. An outline of the steps:
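Viability was read as CellTiter-Glo luminescence after 48 h compound treatment (up to 46 uM final) of SW-13 cells grown serum-free; titration curves were fit with a four-parameter logistic model to give IC50 and efficacy.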

Sequence of Cytochrome P450 3A7 (Homo sapiens) (P24462 whole entry, looked up): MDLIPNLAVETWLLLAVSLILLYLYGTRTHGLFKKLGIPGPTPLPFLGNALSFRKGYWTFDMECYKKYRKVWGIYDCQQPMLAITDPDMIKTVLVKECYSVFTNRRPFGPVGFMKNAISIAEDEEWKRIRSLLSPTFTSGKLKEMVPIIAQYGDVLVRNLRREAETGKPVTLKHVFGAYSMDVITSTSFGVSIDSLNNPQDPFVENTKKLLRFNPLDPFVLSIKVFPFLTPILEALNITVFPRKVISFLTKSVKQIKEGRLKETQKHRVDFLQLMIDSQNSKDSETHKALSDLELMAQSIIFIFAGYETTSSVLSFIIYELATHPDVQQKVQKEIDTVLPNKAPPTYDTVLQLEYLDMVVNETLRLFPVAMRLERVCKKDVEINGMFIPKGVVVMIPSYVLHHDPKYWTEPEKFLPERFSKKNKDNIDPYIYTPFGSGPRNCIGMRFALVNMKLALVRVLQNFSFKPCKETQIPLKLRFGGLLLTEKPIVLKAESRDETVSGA

With `CCCOC(=O)c1ccc(O)cc1`, the Potency result in assay [1] and in assay [3] was “inactive” each time. Also, in [2], the Potency is 0.0863 µM (active).
Consider `CC[C@H](C)C(=O)O[C@H]1C[C@H](O)C=C2C=C[C@H](C)[C@H](CC[C@@H](O)C[C@@H](O)CC(=O)O)[C@H]21`, for which the Potency entry in assay [1], in [4], in assay [5], in assay [6], in assay [7] and in assay [8] was “inactive” in each case. Further, the Potency entry in assay [9], in assay [10], in [11] and in assay [12] was “inactive” each time. In assay [13], the activity (max response) was -19.4%.
On to `CC1(C)NC(=O)N(c2ccc([N+](=O)[O-])c(C(F)(F)F)c2)C1=O`, for which the Potency entry in assay [1], in assay [4], in [5], in assay [6], in [7] and in [8] was “inactive” in each case. Moreover, the Potency result in [9], in assay [10], in assay [12] and in [3] was “inactive” each time. The activity (max response) in assay [13] was -3.44% and -9.93%.
As for `CCOC(=O)N1CCN([N+]([O-])=NOc2ccc([N+](=O)[O-])cc2C#N)CC1`, the Potency result in assay [1] is “inactive”. The Potency was 3.32 µM (active) in [4]; 2.96 µM (active) in assay [5]; 1.05 µM (active) in [7]; 1.05 µM (active) in assay [8]; 1.05 µM (active) in assay [9]; 1.18 µM (active) in [10]. The Potency in [11] and in assay [12] was 1.05 µM (active) in each case.
Turning to `O=c1c(-c2ccc(O)cc2)coc2cc(OC3O[C@H](CO)[C@H](O)[C@H](O)[C@H]3O)cc(O)c12` (stereo partly specified), the Potency result in assay [1], in assay [4], in [5], in assay [6], in [7] and in [8] was “inactive” throughout. For the same compound, the Potency result in assay [9], in assay [11] and in assay [12] was “inactive” in each case.
In the case of `Cc1nc(-c2cn3c(n2)-c2ccc(-c4cnn(C(C)(C)C(N)=O)c4)cc2OCC3)n(C(C)C)n1`, the Potency result in assay [1] was “inactive”. Also, the Potency is 2.59 µM (active) in [2] and 2.51 µM (active) in assay [3].
In the same order, the values of `COc1ccc(C(Cl)=C(c2ccc(OC)cc2)c2ccc(OC)cc2)cc1` are “inactive”, “inactive” and “inactive”.
Taken in the same sequence, the figures for `O=c1[nH]c(=O)n([C@H]2C[C@H](O)[C@@H](CO)O2)cc1I` were “inactive”, 5.25 µM (active) and “inactive”.
For the compound `O=C1CC[C@H](C(=O)N2CCCCC2)N1`, the Potency entry in assay [1], in assay [2] and in [3] was “inactive” in each case. Moreover, in [13], the activity (max response) is -2.75%.
As for `Nc1ccn(C2CO[C@H](CO)O2)c(=O)n1` (stereo partly specified), the Potency entry in assay [1], in assay [4], in assay [5], in assay [6], in assay [7] and in assay [8] was “inactive” in each case. The Potency result in assay [9], in assay [10], in assay [11] and in assay [12] was “inactive” in each case.
As for `O=c1[nH]c(=O)c2[nH]c(=O)[nH]c2[nH]1`, the activity change, negative = inhibition in assay [1] was 3.23% [at 11.5 µM]. In assay [2], the viability, % of control is 120% [at 9.25 µM]. The Potency in assay [3] was 2.66 µM (active).
For the compound `CCCCNC(=O)NS(=O)(=O)c1ccc(N)cc1`, the Potency result in [1] and in assay [3] was “inactive” throughout. Further, the Potency in [2] was 2.11 µM (active).
`CCNC(=O)Nc1ccc(Oc2ncnc(N)c2C=NOC)cc1Cl`: the Potency entry in assay [1], in assay [4], in assay [5], in assay [6], in [7] and in assay [8] was “inactive” in each case. The Potency entry in assay [9] is “inactive”. Moreover, in assay [12], the Potency is 0.935 µM (active).
On to `C/C=C1\[C@H]2C=C(C)C[C@]1(N)c1ccc(=O)[nH]c1C2`, for which the Potency result in assay [1], in assay [2] and in assay [3] was “inactive” throughout. For the same compound, in [13], the activity (max response) was 12.5%.
Consider `CC(N=C(NC#N)Nc1ccncc1)C(C)(C)C` (stereo unspecified), for which the Potency entry in [1], in assay [2] and in assay [3] was “inactive” each time. Also, in [13], the activity (max response) was 1.19%.
On to `CC(=O)N1C[C@H](O)C[C@H]1C(=O)O`, for which the Potency entry in assay [1], in assay [2] and in [3] was “inactive” throughout.
`NC1CCN(c2cccc(Cl)n2)CC1`: the Potency entry in [1], in assay [2] and in [3] was “inactive” throughout.
As for `Nc1ccc(S(=O)(=O)Nc2ncccn2)cc1`, the Potency entry in assay [1], in assay [4], in [5], in assay [6], in [7] and in assay [8] was “inactive” throughout. The Potency result in [9], in assay [10], in assay [11] and in [12] was “inactive” in each case.
As to `CS(=O)(=O)c1ccc([C@@H](O)[C@@H](CO)NC(=O)C(Cl)Cl)cc1`, the Potency entry in assay [1], in assay [4], in assay [5], in assay [6], in assay [7] and in [3] was “inactive” throughout. In addition, the activity (max response) in assay [13] is -8.84%.
As to `O=C(CCCl)NCc1ccccc1`, the Potency result in [1], in assay [2] and in assay [3] was “inactive” throughout.
On to `NC1CCN(c2nc3c(cc2F)c(=O)c(C(=O)O)cn3-c2ccc(F)cc2F)C1` (stereo unspecified), for which the Potency entry in assay [1], in assay [2] and in assay [3] was “inactive” throughout.
Turning to `CSc1cccc(Nc2ncc3cc(-c4c(Cl)cccc4Cl)c(=O)n(C)c3n2)c1`, the Potency result in [1], in assay [4], in assay [5], in assay [6], in assay [7] and in assay [8] was “inactive” each time. Further, the Potency result in assay [9] and in assay [3] was “inactive” throughout.
Consider `CC(=O)OC[C@H]1O[C@@H](OC(C)=O)[C@H](OC(C)=O)[C@@H]1OC(C)=O`, for which the Potency entry in assay [1], in assay [2] and in assay [3] was “inactive” in each case.
For `COc1ccc(C=CC(=O)Nc2ccccc2C(=O)O)cc1OC`, the Potency entry in assay [1], in [4], in assay [5], in assay [7], in assay [8] and in assay [9] was “inactive” each time. Further, the Potency result in assay [10] and in assay [11] was “inactive” each time.
As to `O=C(NC[C@H](O)CN1CCc2ccccc2C1)c1cc(NC2COC2)ncn1`, the Potency result in assay [1], in assay [4], in assay [5], in assay [6], in [7] and in [8] was “inactive” throughout. In addition, the Potency result in [9] and in [3] was “inactive” in each case. In assay [13], the activity (max response) is -16.9%.
Consider `CC(=O)NC[C@H]1CN(c2ccc(N3CCOCC3)c(F)c2)C(=O)O1`, for which the Potency entry in assay [1], in assay [4], in assay [5], in assay [6], in assay [7] and in [8] was “inactive” throughout. The Potency entry in [9], in assay [10], in assay [11] and in assay [12] was “inactive” each time. Besides, the activity (max response) in assay [13] is 5.63%.
